Bioassay records (PubChem BioAssay)
The list is not random: actives were taken first. Their share in the collection is about 4.2%.
CCHFV vOTU inh: CCHFV vOTU protease inhibition; inhibition, % at 11.5 µM; AID 651958; 370,000 tested, 0.55% active; Pep-AMC fluorescence
GDH-TPI inh: inhibits GDH-TPI coupling enzymes, artifact for Mtb FBA screen; GDH-TPI coupled enzyme counterscreen, NADH absorbance; inhibition, % at 4.8 µM; 360,000 tested, 1.2% active
FBA Mtb inh: inhibits M. tuberculosis FBA enzyme | P9WQA3 | purified M. tuberculosis FBA, fluorescence read-out | inhibition, % at 1 µM | 360,000 tested, 2.3% active | AID 588726; in the data active = inhibition above about 27%
Target sequence (P9WQA3 whole entry, looked up): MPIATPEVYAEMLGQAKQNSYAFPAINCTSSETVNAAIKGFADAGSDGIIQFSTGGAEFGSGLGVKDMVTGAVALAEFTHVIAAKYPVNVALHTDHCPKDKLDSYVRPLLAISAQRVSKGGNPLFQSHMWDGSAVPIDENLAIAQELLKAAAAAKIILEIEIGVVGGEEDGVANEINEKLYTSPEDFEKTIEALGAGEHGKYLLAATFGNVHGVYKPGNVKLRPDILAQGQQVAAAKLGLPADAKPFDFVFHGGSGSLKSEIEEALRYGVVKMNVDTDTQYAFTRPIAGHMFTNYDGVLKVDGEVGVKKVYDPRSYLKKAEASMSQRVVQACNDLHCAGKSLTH
RecA splice inh: inhibitors of M. tuberculosis RecA intein splicing | P9WHJ3 | cell-free RecA intein splicing, fluorescence | inhibition, % (test concentration not listed) | 290,000 tested, 0.75% active; in the data active = inhibition above about 30%
Each line names hits and unclear results; the compound was inactive in the other large screens; ! = repeats disagree. Rule as the data show it, unless noted: active = inhibition above about 30%; inactive = the rest.

CSc1cc(-c2ccccc2)[nH]c(=O)c1C#N	FBA Mtb inh 34
O=C(CCN1C(=O)/C(=C/c2ccccc2Cl)SC1=S)NC1C=CS(=O)(=O)C1 (centres undefined)	none
CN1C(=O)C(CC#N)(C2(CC#N)C(=O)N(C)c3ccccc32)c2ccccc21 (centres undefined)	none (no result: RecA splice inh)
CC(=C/c1ccccc1)/C=C1/SC(N2CCOCC2)=NC1=O	GDH-TPI inh 32.0
O=S1(=O)c2ccc(Br)cc2OC[C@@H](c2ccccc2)N1Cc1cn(CCC2OCCO2)nn1	none (no result: GDH-TPI inh, FBA Mtb inh, RecA splice inh)
CN(C)/N=C/c1ccc(P(c2ccc(/C=N/N(C)C)o2)c2ccc(/C=N/N(C)C)o2)o1	GDH-TPI inh 65.0
Cc1onc(-c2ccccc2)c1C(=O)NN1CCOCC1	none (no result: RecA splice inh)
Cc1cc[n+](-c2[nH]c(=O)sc2/C=N/N=C(\[O-])c2ccncc2)cc1C	GDH-TPI inh 34.8
COc1cc(/C=C2\SC(N3CCc4ccccc4C3)=NC2=O)cc(OC)c1OC	none
O=C(CN1C(=O)CSc2ncccc21)Nc1ccccc1F	none
CC(C)N(C(=O)CSc1n[nH]c(=O)n1CCc1ccccc1)C(C)C	none
COc1ccc2cc(C=O)n(C)c2c1	GDH-TPI inh 44.5 (no result: RecA splice inh)
COc1ccc(/C=N/NC(=S)Nc2c(C)n(C)n(-c3ccccc3)c2=O)cc1OC	none
Cc1cc(C(=O)N/N=C/c2ccc([N+](=O)[O-])o2)c(C)o1	GDH-TPI inh 41
CC(=O)Oc1cc2c(cc1OC(C)=O)C(=O)CCCC2	none (no result: RecA splice inh)
CC(=O)N1N=C(c2cccc(NS(C)(=O)=O)c2)CC1c1cccs1 (centres undefined)	GDH-TPI inh 64.8
Cc1ccccc1N/N=C/c1sc(=O)n(Cc2cccc(C(=O)O)c2)c1Cl	GDH-TPI inh 38.7
O=C(O)c1ccc2cc(-c3ccccc3)[nH]c2c1	FBA Mtb inh active
COc1cc(/C=N/NC(=O)c2ccc(Cl)cc2)ccc1OCC(=O)N1CC(C)OC(C)C1 (centres undefined)	none
CC12OC1C1(O)CCCC1=CC2=O (centres undefined)	none (no result: CCHFV vOTU inh, GDH-TPI inh, FBA Mtb inh)
Cc1cc[n+](-c2[nH]c(=O)sc2/C=N/N=C(\[O-])c2ccccc2)cc1C	none
CCCCCCCCCC[n+]1cccc2c3ccccc3ccc21	FBA Mtb inh 29
CCc1ccc(N=C2NC(=O)/C(=C/c3ccc(OCC(=O)O)cc3)S2)cc1	GDH-TPI inh 40
Cc1nc(/C=C\C(=O)O)c2cc(C)oc2n1	FBA Mtb inh active
COc1cccc(/C=N/NC(=O)N/N=C/c2cccc(OC)c2O)c1O	none (no result: RecA splice inh)
CCN(CC(=O)Nc1ccc(NC(C)=O)cc1)C(=O)/C=C/c1ccc(C)o1	GDH-TPI inh 35 (no result: RecA splice inh)
COc1cc(Cn2c3ccc(NC(=O)CCc4cccnc4)cc3c(=O)n2C)ccc1F	FBA Mtb inh 177 (no result: RecA splice inh)
CCCc1nc(SCC(=O)N2CCc3ccccc3C2)c2ccccc2n1	RecA splice inh 32
Cc1ccc(/C=N/NC(=O)c2nnn(-c3nonc3N)c2-c2ccccc2)o1	GDH-TPI inh 44.0
O=C1O[C@@H](c2ccccc2)C[C@@H](O)C(=O)CCCc2ccccc21	none (no result: GDH-TPI inh, FBA Mtb inh, RecA splice inh)
Cc1ccn2c(C(=O)N/N=C\c3ccc4c(c3)OCO4)c(C)nc2c1	GDH-TPI inh 46.5
CCN(CC)Cc1c(O)ccc2c(C)c(CC(=O)OC)c(=O)oc12	FBA Mtb inh active
CCc1ccc[n+](-c2[nH]c(=O)sc2/C=N/N=C(\[O-])c2cccnc2)c1	GDH-TPI inh 38.7
NS(=O)(=O)c1ccc(CCNC(=O)CCNS(=O)(=O)c2ccccc2C(F)(F)F)cc1	none (no result: RecA splice inh)
Cc1ccc(N2C(=O)c3ccccc3C2C(=O)c2ccc(O)cc2O)cc1 (centres undefined)	GDH-TPI inh 43.0
O=C1N=C(N2CCCC2)S/C1=C\c1ccccc1	GDH-TPI inh 54
CN1CCN(C2=C(Cl)C(=O)N(C3CCCCC3)C2=O)CC1	none
CCc1cc2c(=O)c(-c3nc4ccccc4n3C)coc2c(CN2CCCC(C)C2)c1O (centres undefined)	GDH-TPI inh 34
Cc1occc1C(=O)N/N=C/c1cccs1	none
Cc1cccc(NC(=O)CCc2nc3sc4c(c3c(=O)[nH]2)CCCC4)c1	none
Cc1ccc(-c2ccc(C(=O)Nc3ccccc3)o2)c2ccccc12	none
CC(C)(C)c1ccc(C(=O)N2CCC2(C)C(=O)Nc2cnc3ccccc3c2)cc1 (centres undefined)	none (no result: RecA splice inh)
Cc1ccsc1/C=N/NC(=O)c1nnn(-c2nonc2N)c1-c1ccccc1	GDH-TPI inh 38.2
O=C1N=C(N2CCc3ccccc3C2)S/C1=C\c1cccc(O)c1	GDH-TPI inh 32
COc1ccc(CCNC(=O)C2CCN(C(=O)c3ccc(C(C)(C)C)cc3)CC2)cc1	none
O=c1oc2ccc(Cl)cc2nc1/C=C(\O)c1ccco1	GDH-TPI inh 37
O=C(O)c1ccccc1-c1nc(-c2ccccc2)c(-c2ccccc2)[nH]1	none
NS(=O)(=O)c1ccc(NNC(=O)c2ccc(Br)o2)c([N+](=O)[O-])c1	GDH-TPI inh 45 (no result: RecA splice inh)
COc1cccc(-c2cc(C(F)(F)F)c(C#N)c(=O)[nH]2)c1	FBA Mtb inh active
COC(=O)CCCC1=CC2=CC(=O)C(C)(OC(=O)c3cnc4ccccc4n3)C(=O)C2=CO1 (centres undefined)	none (no result: CCHFV vOTU inh, GDH-TPI inh, FBA Mtb inh)
CCOC(=O)C1=C(O)C(=O)N(c2ccc(S(N)(=O)=O)cc2)C1c1ccc(Cl)cc1 (centres undefined)	none
CCCNC(=O)C1(C)CCCN(Cc2ccccc2F)C1 (centres undefined)	none (no result: RecA splice inh)
COc1ccc(S(=O)(=O)c2cnc3ccccc3n2)cc1	RecA splice inh 35
O=C(O)C(C(O)c1ccc([N+](=O)[O-])cc1)[n+]1ccccc1 (centres undefined)	none
CCN(CC)Cc1c(O)ccc2c(=O)c(-c3ccc(Cl)cc3)coc12	FBA Mtb inh 43.3
CN(C)/C=C/C(=O)c1ccc(Cl)cc1	GDH-TPI inh 48
Cc1c(CC(=O)O)c(=O)oc2cc(OCc3ccc(F)cc3Cl)ccc12	FBA Mtb inh 167
COc1ccc(N2C(=O)/C(=C/c3ccc([N+](=O)[O-])cc3)N=C2C)cc1	none
COc1ccc2oc(C(=O)Nc3nc4ccccc4[nH]3)c(C)c2c1	GDH-TPI inh 44
Cc1occc1C(=O)N/N=C/c1ccc2c(c1)OCO2	GDH-TPI inh 46
C[C@@H]1CCCCO[C@H](CN(C)S(=O)(=O)c2cn(C)cn2)[C@@H](C)CN([C@H](C)CO)C(=O)c2cc(NC(=O)CCCN(C)C)ccc2O1	none (no result: GDH-TPI inh, FBA Mtb inh, RecA splice inh)
CCC(C)n1c(O)c(/C=N/Nc2ccccc2)c(=O)[nH]c1=S (centres undefined)	none
COC(=O)C1CN(Cc2ccccc2)CCS(=O)(=O)N1Cc1ccc(C)cc1 (centres undefined)	none (no result: GDH-TPI inh, FBA Mtb inh, RecA splice inh)
O=C(CNC1=NCCC1)c1ccc(Cl)cc1	RecA splice inh 45
CCOP(=O)(OCC)c1nc(-c2cccc3ccccc23)oc1NCc1ccc(OC)cc1	FBA Mtb inh 169
C=CCSc1nc(N)c(C(=O)Nc2ccccc2OC)cc1C(=O)Nc1ccccc1	GDH-TPI inh 37
Cc1ccc(NC(=O)CCS(=O)(=O)c2ccccc2)cc1S(=O)(=O)N1CCCCCC1	none (no result: RecA splice inh)
COc1cccc(C(=O)N/N=C/C(Br)=C/c2ccccc2)c1	GDH-TPI inh 40
